Inconclusive results are not listed. Active and inactive are the calls of the source. Unless noted, calls follow the shape of the dose curve; as a rule, active = well fitted curve in the direction sought with a large enough effect in the repeat runs; inconclusive = weak or mixed curves; inactive = no such curve, though single readings can be large; an effect the other way counts as inactive or inconclusive.
What was measured:
[1] = qHTS assay to identify small molecule agonists of H2AX (AID 1224845; active = well fitted activation curve with a large enough effect in the signal ratio in the repeat runs, not every such curve was filed as active; the % refers to the signal ratio); details: CHO-K1 phospho-H2AX Ser139 HTRF, 3 h; series mostly up to 154 µM
Method in brief: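 Wild-type CHO-K1 cells, plated overnight, exposed 3hr at 37C to 15 concentrations (0.76% DMSO final). Lysed, then HTRF anti-pH2AX (S139) cryptate and anti-H2AX-d2 antibodies, 24 hr room temperature; 665/620 nm emission read.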

[2] = qHTS assay to identify small molecule agonists of the hypoxia (HIF-1) signaling pathway (AID 1224846; active = well fitted activation curve with a large enough effect in the signal ratio in the repeat runs, not every such curve was filed as active; the % refers to the signal ratio; also: potency is read from the fitted curve at half-maximal effect); details: HRE-bla ME-180 cells, beta-lactamase ratio, 17 h; series mostly up to 76.8 µM
Method in brief: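 Compounds added to ME-180 cells carrying hypoxia-response-element beta-lactamase reporter (0.5% dialyzed FBS, 5 h preplating), 17 h at 37C; agonist activity detected by CCF4-AM B/G FRET read-out.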

[3] = qHTS assay to identify small molecule agonists of H2AX - cell viability counter screen (AID 1224847; calls by dose curve; also: top concentration of the series differs between compounds; nearly all actives have a fitted effect of over 30% in size); details: CHO-K1 viability, CellTiter-Glo luminescence, 3 h; series mostly up to 154 µM
Method in brief: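 Viability of CHO-K1 (wild type) cells after 3 hr compound exposure was measured by CellTiter-Glo luminescence.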

[4] = qHTS RealTime-Glo MT Cell Viability Assay in HepG2 cells - 24 hour (AID 1224867); details: RealTime-Glo luminescence; series mostly up to 76.8 µM; also: nearly all actives have a fitted effect of over 50% in size
Method in brief: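 Compound treatment began 5 h after plating HepG2 cells (600/well) with NanoLuc luciferase and prosubstrate. Plates stayed at 37 C for 40 h; luminescence was captured at six time points, 0 h through 40 h.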

[5] = A CellTox Green Cytotoxicity Assay to monitor cytotoxicity in HEK293 cells - 0 hour (AID 1224869); details: CellTox Green fluorescence; series mostly up to 76.8 µM; also: nearly all actives have a fitted effect of over 50% in size
Method in brief: (§1)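 Fluorescence from a DNA-binding dye excluded by viable cells was measured repeatedly in the same HEK293 wells (600 cells/well) during continuous compound exposure at 37 C. Each assay gives one read point: 0, 8, 16, 24, 32 or 40 h.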

[6] = qHTS RealTime-Glo MT Cell Viability Assay in HepG2 cells - 40 hour (AID 1224870); details: RealTime-Glo luminescence; series mostly up to 76.8 µM; also: nearly all actives have a fitted effect of over 50% in size
Method in brief: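 HepG2 cells (600/well) mixed with RealTime-Glo MT reagent, settled 5 h at 37 C/5% CO2 before compound addition. Nonlytic NanoLuc luminescence from viable-cell prosubstrate reduction read repeatedly during 40 h treatment at 37 C.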

[7] = A CellTox Green Cytotoxicity Assay to monitor cytotoxicity in HEK293 cells - 40 hour (AID 1224871); details: CellTox Green fluorescence; series mostly up to 76.8 µM; also: nearly all actives have a fitted effect of over 45% in size
Method in brief: as §1

[8] = qHTS RealTime-Glo MT Cell Viability Assay in HEK293 cells - 32 hour (AID 1224868); details: RealTime-Glo luminescence; series mostly up to 76.8 µM; also: nearly all actives have a fitted effect of over 50% in size; also: potency is read from the fitted curve at half-maximal effect; as to activity change, negative = cytotoxic: top concentration of the series differs between compounds
Method in brief: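 Quantitative high-throughput screen of the Tox21 10K library in HEK293: cells and RealTime-Glo reagents plated together, compound added at 5 h, luminescence monitored through 40 h at 37 C.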

[9] = qHTS assay to identify small molecule antagonists of the estrogen related receptor (ERR) signaling pathway from Tox21 library (AID 1224848); details: ERR reporter cell line, luciferase antagonist mode, 18 h; series mostly up to 92.4 µM; also: nearly all actives have a fitted effect of over 50% in size; also: potency is read from the fitted curve at half-maximal effect
Method in brief: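 Compounds dissolved in DMSO are pin-transferred onto ERR reporter cells (2,000 per well) that have settled for 6 h at 37 C. Plates then incubate 18 h at 37 C before ONE-Glo luciferase reagent and a luminescence read 30 min later.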

[10] = qHTS assay to identify small molecule agonists of the estrogen related receptor (ERR) signaling pathway from Tox21 library (AID 1224849; calls by dose curve; also: nearly all actives have a fitted effect of over 15% in size); details: ERR reporter cell line, ONE-Glo luciferase, 18 h; at 92.4 µM (top of the series) unless noted
Method in brief: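 Luminescent agonist read-out (One-Glo, 30-minute room-temperature incubation) following 18-hour compound treatment at 37 C of the ERR cell line, which had been plated 6 hours before dosing.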
% is scaled to controls: 0 for no effect and ±100 for the full control effect.

NCC(=O)O
inactive: activation (H2AX phosphorylation) [1] 0.478% [at 31.6 µM] | activation [2] -0.806% [at 15.8 µM] | activity change, negative = cytotoxicity [3] 1.04% [at 31.6 µM] | activity change, negative = cytotoxicity [4] 3.17% [at 15.8 µM] | cytotoxicity [5] -0.777% [at 15.8 µM] | activity change, negative = cytotoxic [6] 0.792% [at 15.8 µM] | cytotoxicity increase [7] 1.17% [at 15.8 µM]

CCCCCCCCCCCC(=O)OC[C@@H](O)[C@H]1OC[C@H](OCCO)[C@H]1OCCO
inactive: Potency [1] | Potency [2] | Potency [3] | Potency [4] | Potency [5] | Potency [6] | Potency [7]

CC1OC(=O)C(C)OC1=O (stereo not drawn)
inactive: Potency [1] | Potency [2] | Potency [3] | Potency [4] | Potency [5] | Potency [6] | Potency [7]

CCO[C@H](Cc1ccc(OCCc2ccc(OS(C)(=O)=O)cc2)cc1)C(=O)O
inactive: Potency [1] | Potency [2] | Potency [3] | Potency [4] | Potency [5] | Potency [6] | Potency [7]

CCCC(=O)Nc1ccc(O)c(C(C)=O)c1
inactive: Potency [1] | Potency [2] | Potency [3] | Potency [4] | Potency [5] | Potency [6] | Potency [7]

C[C@@H]1C[C@H]2[C@@H]3CCC4=CC(=O)C=C[C@]4(C)[C@@]3(F)[C@@H](O)C[C@]2(C)[C@@]1(O)C(=O)COC(=O)c1ccncc1
inactive: Potency [1] | Potency [2] | Potency [3] | Potency [4] | Potency [8] | Potency [5] | Potency [6] | Potency [7]

CCOC(=O)C(F)(F)F
inactive: Potency [1] | Potency [2] | Potency [3] | Potency [4] | Potency [8] | Potency [5] | Potency [6] | Potency [7]

CN(C)CCN(Cc1ccc(Cl)cc1)c1ccccn1
inactive: Potency [1] | Potency [2] | Potency [3] | Potency [4] | Potency [8] | Potency [5] | Potency [6] | Potency [7]

CCN(CC)CCNC(=O)c1cc(Br)c(N)cc1OC
inactive: Potency [1] | Potency [3] | Potency [9] | activity change, positive = activation [10] 3.9% [at 42.5 µM] | Potency [4] | Potency [8] | Potency [5] | Potency [7]

CCc1cc(C2=C(C(=O)O)N(c3ccccc3C(F)(F)F)S(=O)(=O)c3ccccc32)cc2c1OCO2
inactive: Potency [1] | Potency [3] | activity change, positive = activation [10] -39.9% | Potency [4] | Potency [8] | Potency [5] | Potency [6] | Potency [7]
active: Potency [9] 24.1 µM

Nc1cccc(S(=O)(=O)c2cccc(N)c2)c1
inactive: Potency [1] | Potency [2] | Potency [9] | activity change, positive = activation [10] 0.747% | Potency [4] | Potency [8] | Potency [5] | Potency [7]

CCOc1ccc(N=Nc2ccc(/C=C/c3ccc(N=Nc4ccc(OCC)cc4)cc3S(=O)(=O)O)c(S(=O)(=O)O)c2)cc1
inactive: Potency [1] | Potency [2] | Potency [3] | Potency [8] | Potency [5] | Potency [6] | Potency [7]

CC(C)=CCC/C(C)=C/CC/C(C)=C/CO
inactive: Potency [1] | Potency [2] | Potency [4] | Potency [5] | Potency [6]

O=C(O)C1(C(=O)Nc2ccc(Cl)cc2Cl)CC1
inactive: Potency [1] | Potency [2] | Potency [3] | Potency [4] | Potency [5] | Potency [6] | Potency [7]

C/C=C/C=C/CO
inactive: Potency [1] | Potency [2] | Potency [3] | Potency [4] | Potency [5] | Potency [7]

CCOC(=O)COC(=O)c1cc(Oc2ccc(C(F)(F)F)cc2Cl)ccc1[N+](=O)[O-]
inactive: Potency [1] | Potency [2] | Potency [4] | Potency [5] | Potency [6]

CCn1cc(C(=O)O)c(=O)c2cnc(N3CCNCC3)nc21
inactive: Potency [1] | Potency [3] | Potency [9] | activity change, positive = activation [10] 2.22% [at 42.5 µM] | Potency [4] | Potency [8] | Potency [5] | Potency [6] | Potency [7]

CC[N+]1(CC)CCC(=C(c2ccccc2)c2ccccc2)C1C (stereo not drawn)
inactive: Potency [1] | Potency [2] | Potency [3] | Potency [5] | Potency [6] | Potency [7]

C[C@H]1C[C@H]2[C@@H]3CCC4=CC(=O)C=C[C@]4(C)[C@@]3(Cl)[C@@H](O)C[C@]2(C)[C@@]1(O)C(=O)CO
inactive: Potency [1] | Potency [3] | activity change, positive = activation [10] -28.8% [at 42.5 µM] | Potency [4] | Potency [8] | Potency [5]
active: Potency [9] 26.6 µM

Cc1oc2c(NC(=O)c3c(Cl)cccc3Cl)cccc2c1C(C)(C)O
inactive: Potency [1] | activity change, positive = activation [10] -55.8% | Potency [4] | Potency [5] | Potency [7]
active: Potency [2] 17.4 µM | Potency [9] 30.6 µM

CCCCC(CC)COC(=O)COc1ccc(Cl)cc1Cl (stereo not drawn)
inactive: Potency [1] | Potency [2] | Potency [3] | Potency [8] | Potency [5] | Potency [6] | Potency [7]

NC(N)=NCCC[C@H](N)C(=O)O
inactive: activation (H2AX phosphorylation) [1] -0.995% [at 14 µM] | activity change, negative = cytotoxicity [3] 0.155% [at 14 µM] | activity, negative = inhibition [9] 11% [at 8.39 µM] | activity change, positive = activation [10] 5.81% [at 8.39 µM] | activity change, negative = cytotoxicity [4] 3.74% [at 6.97 µM] | activity change, negative = cytotoxic [8] 5.15% [at 6.97 µM] | cytotoxicity [5] -14.4% [at 6.97 µM] | activity change, negative = cytotoxic [6] 2.25% [at 6.97 µM] | cytotoxicity increase [7] -21.8% [at 6.97 µM]

Cc1nn(C)c(Oc2ccccc2)c1/C=N/OCc1ccc(C(=O)OC(C)(C)C)cc1
inactive: Potency [1] | Potency [2] | activity change, positive = activation [10] -44.6% | Potency [4] | Potency [5] | Potency [6] | Potency [7]
active: Potency [9] 0.0049 µM | Potency [8] 0.0044 µM

— PubChem BioAssay (Tox21)
